Laboratory results as given in article PMC7862700, “An all-to-all approach to the identification of sequence-specific readers for epigenetic DNA modifications on cytosine”.

Columns and labels:
Assay in all cases: DAPPL (digital affinity profiling via proximity ligation, sequencing); 10 mM Tris-HCl pH 7.5, 50 mM NaCl, 1 mM DTT, 4% glycerol, room temperature, 30 min; GST-TFs on glutathione beads, 16-mer random dsDNA library, 0.1% formaldehyde crosslink after washing; high values mean tight binding
FEV = molecular target: T1, FEV (Homo sapiens, UniProt Q99581 1-238); conditions: protein: recombinant; tags: N-terminal GST; dsDNA, one strand shown
T1 sequence: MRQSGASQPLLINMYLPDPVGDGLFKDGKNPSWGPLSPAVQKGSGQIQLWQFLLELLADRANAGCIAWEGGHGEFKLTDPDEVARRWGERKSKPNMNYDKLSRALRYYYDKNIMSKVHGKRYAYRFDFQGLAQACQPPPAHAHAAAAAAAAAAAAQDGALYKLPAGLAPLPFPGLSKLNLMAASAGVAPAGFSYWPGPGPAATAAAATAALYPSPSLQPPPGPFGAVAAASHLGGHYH
Summary of the method: (§1)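 Beads coated with glutathione captured GST-fused human transcription factors that had been expressed in yeast, and the factors were then given DNA barcodes and pooled with a tag-only sample. The pools were incubated with 200 nmole of a random double-stranded 16-mer DNA library in Tris/NaCl/DTT/glycerol buffer for 30 min at room temperature, washed, crosslinked with 0.1% formaldehyde and proximity-ligated with BsaI/T4 ligase at 37 °C for 1 h. PCR amplification and Illumina NextSeq500 sequencing came last. Binding signal is each hexamer's read frequency for a factor divided by its frequency for the tag-only sample.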

ETV5 = ETV5 (Homo sapiens, UniProt P41161 1-510); conditions: protein: recombinant; tags: N-terminal GST; dsDNA, one strand shown
Summary of the method: as §1

HSF1 = HSF1 (Homo sapiens, UniProt Q00613 1-529); conditions: protein: recombinant; tags: N-terminal GST; chain copies: 3; dsDNA, one strand shown
Summary of the method: as §1

SPIC = molecular target: T2, SPIC (Homo sapiens, UniProt Q8N5J4 1-248); conditions: protein: recombinant; tags: N-terminal GST; dsDNA, one strand shown
T2 sequence: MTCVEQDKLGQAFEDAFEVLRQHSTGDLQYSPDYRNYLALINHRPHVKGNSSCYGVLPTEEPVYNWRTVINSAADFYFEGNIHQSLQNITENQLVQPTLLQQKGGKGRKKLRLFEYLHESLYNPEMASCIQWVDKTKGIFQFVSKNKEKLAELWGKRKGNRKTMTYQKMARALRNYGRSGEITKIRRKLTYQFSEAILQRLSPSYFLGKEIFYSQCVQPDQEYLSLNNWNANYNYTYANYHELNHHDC
Summary of the method: as §1

ELF4 = ELF4 (Homo sapiens, UniProt Q99607 1-663); conditions: protein: recombinant; tags: N-terminal GST; dsDNA, one strand shown
Summary of the method: as §1

ELK4 = molecular target: T3, ELK4 (Homo sapiens, UniProt P28324-2 1-405); conditions: protein: recombinant; tags: N-terminal GST; dsDNA, one strand shown
T3 sequence: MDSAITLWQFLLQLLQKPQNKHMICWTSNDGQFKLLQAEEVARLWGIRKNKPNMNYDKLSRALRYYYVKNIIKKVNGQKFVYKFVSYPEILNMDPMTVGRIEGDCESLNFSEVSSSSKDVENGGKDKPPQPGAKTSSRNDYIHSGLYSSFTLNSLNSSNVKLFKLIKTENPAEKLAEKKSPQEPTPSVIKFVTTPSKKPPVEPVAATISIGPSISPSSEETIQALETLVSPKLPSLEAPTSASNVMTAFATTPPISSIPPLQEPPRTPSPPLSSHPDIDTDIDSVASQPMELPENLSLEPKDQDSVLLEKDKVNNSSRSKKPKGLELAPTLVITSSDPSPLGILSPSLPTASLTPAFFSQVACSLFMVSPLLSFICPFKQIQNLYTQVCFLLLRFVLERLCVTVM
Summary of the method: as §1

ETV2 = molecular target: T4, ETV2 (Homo sapiens, UniProt O00321 1-342); conditions: protein: recombinant; tags: N-terminal GST; dsDNA, one strand shown
T4 sequence: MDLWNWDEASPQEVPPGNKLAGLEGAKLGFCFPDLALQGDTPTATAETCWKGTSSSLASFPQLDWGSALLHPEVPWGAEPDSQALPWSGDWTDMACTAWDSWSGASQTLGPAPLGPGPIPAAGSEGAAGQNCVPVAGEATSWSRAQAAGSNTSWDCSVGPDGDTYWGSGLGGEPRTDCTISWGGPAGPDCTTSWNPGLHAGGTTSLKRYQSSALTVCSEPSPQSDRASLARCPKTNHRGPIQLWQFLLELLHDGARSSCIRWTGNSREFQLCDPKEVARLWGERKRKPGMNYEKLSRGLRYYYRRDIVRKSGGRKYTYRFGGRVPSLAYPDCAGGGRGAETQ
Summary of the method: as §1

ELF3 = molecular target: T5, ELF3 (Homo sapiens, UniProt P78545 1-371); conditions: protein: recombinant; tags: N-terminal GST; dsDNA, one strand shown
T5 sequence: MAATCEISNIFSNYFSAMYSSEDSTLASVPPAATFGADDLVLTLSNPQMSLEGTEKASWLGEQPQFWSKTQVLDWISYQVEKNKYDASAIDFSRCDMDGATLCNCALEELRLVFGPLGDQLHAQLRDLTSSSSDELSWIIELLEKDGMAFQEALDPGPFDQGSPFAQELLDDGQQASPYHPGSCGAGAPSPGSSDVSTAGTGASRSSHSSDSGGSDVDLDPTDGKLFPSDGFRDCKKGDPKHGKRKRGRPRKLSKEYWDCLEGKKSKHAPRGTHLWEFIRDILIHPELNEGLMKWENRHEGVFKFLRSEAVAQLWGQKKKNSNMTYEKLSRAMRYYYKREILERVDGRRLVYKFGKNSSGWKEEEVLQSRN
Summary of the method: as §1

CRX = CRX (Homo sapiens, UniProt O43186 1-299); conditions: protein: recombinant; tags: N-terminal GST; dsDNA, one strand shown
Summary of the method: as §1

ETV1 = ETV1 (Homo sapiens, UniProt P50549 1-477); conditions: protein: recombinant; tags: N-terminal GST; dsDNA, one strand shown
Summary of the method: as §1

ERF = molecular target: T6, ERF (Homo sapiens, UniProt P50548 1-548); conditions: protein: recombinant; tags: N-terminal GST; dsDNA, one strand shown
T6 sequence: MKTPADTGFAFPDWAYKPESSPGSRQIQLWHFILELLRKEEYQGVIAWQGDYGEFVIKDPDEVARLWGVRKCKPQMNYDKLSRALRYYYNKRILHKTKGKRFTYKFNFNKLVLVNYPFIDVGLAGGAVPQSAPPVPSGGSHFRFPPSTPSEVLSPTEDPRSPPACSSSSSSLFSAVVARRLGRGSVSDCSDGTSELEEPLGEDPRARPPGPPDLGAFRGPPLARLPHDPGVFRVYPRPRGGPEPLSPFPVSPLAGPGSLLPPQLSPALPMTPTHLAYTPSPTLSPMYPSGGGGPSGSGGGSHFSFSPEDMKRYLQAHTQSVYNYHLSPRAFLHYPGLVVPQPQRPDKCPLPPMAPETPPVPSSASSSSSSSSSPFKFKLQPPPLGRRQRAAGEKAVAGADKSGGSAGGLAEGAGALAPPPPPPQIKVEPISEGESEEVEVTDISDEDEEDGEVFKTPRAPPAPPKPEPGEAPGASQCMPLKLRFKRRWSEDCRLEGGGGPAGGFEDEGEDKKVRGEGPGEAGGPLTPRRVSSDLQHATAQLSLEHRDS
Summary of the method: as §1

ETV3L = molecular target: T7, ETV3L (Homo sapiens, UniProt Q6ZN32 1-361); conditions: protein: recombinant; tags: N-terminal GST; dsDNA, one strand shown
T7 sequence: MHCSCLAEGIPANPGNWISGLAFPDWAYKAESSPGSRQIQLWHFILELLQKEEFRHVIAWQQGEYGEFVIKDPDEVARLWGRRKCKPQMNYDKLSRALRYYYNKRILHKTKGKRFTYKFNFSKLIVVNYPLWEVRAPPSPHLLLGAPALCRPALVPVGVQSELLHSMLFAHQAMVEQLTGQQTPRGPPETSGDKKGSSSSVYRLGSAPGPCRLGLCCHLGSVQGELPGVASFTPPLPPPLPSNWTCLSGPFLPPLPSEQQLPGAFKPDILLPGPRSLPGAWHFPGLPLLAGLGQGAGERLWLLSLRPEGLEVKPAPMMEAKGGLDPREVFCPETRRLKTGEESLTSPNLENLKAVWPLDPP
Summary of the method: as §1

ETS2 = molecular target: T8, ETS2 (Homo sapiens, UniProt P15036 1-469); conditions: protein: recombinant; tags: N-terminal GST; dsDNA, one strand shown
T8 sequence: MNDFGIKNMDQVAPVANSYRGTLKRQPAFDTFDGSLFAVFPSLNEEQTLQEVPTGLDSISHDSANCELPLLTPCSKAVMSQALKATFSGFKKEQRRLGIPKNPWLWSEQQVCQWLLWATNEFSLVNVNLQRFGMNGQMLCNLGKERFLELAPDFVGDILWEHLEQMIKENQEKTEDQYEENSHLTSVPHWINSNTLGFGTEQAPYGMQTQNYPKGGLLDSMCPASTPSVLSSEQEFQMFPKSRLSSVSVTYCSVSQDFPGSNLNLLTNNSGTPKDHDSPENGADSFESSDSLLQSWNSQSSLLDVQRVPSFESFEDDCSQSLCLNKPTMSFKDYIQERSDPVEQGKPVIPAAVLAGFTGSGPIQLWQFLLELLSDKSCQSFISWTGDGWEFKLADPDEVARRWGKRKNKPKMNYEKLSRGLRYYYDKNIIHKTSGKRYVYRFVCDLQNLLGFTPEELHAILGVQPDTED
Summary of the method: as §1

SPDEF = molecular target: T9, SPDEF (Homo sapiens, UniProt O95238 1-335); conditions: protein: recombinant; tags: N-terminal GST; dsDNA, one strand shown
T9 sequence: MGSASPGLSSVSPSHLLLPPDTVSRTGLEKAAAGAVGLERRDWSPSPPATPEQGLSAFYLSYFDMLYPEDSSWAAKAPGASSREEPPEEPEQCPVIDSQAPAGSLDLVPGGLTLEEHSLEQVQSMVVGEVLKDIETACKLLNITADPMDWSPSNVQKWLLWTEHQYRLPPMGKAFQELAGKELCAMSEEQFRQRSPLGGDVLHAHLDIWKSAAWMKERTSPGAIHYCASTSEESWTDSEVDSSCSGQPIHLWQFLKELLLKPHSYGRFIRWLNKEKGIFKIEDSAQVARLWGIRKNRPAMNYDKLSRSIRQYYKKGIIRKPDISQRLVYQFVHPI
Summary of the method: as §1

ETV7 = molecular target: T10, ETV7 (Homo sapiens, UniProt Q9Y603 1-341); conditions: protein: recombinant; tags: N-terminal GST; dsDNA, one strand shown
T10 sequence: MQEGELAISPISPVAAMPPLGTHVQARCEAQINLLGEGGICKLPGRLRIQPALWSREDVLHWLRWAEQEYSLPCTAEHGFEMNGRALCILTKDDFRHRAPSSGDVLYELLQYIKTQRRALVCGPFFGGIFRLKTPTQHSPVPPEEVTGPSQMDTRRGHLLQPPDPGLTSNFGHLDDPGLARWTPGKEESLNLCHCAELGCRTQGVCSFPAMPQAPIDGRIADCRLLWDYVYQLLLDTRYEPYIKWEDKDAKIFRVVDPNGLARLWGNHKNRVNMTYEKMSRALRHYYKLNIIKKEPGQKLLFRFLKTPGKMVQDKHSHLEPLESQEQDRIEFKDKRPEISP
Summary of the method: as §1

ELF5 = molecular target: T11, ELF5 (Homo sapiens, UniProt Q9UKW6-2 1-255); conditions: protein: recombinant; tags: N-terminal GST; dsDNA, one strand shown
T11 sequence: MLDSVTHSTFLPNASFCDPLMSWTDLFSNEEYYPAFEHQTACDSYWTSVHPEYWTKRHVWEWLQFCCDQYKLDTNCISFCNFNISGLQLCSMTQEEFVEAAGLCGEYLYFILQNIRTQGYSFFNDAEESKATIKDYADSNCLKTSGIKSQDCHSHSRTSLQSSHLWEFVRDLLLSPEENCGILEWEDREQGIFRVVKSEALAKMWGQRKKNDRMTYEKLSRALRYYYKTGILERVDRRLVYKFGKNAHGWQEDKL
Summary of the method: as §1

ETV3 = molecular target: T12, ETV3 (Homo sapiens, UniProt P41162-2 1-143); conditions: protein: recombinant; tags: N-terminal GST; dsDNA, one strand shown
T12 sequence: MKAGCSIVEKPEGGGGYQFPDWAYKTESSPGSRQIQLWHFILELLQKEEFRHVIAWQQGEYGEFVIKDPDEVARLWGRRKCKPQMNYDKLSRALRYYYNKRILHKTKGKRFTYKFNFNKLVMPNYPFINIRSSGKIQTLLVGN
Summary of the method: as §1

ETV6 = ETV6 (Homo sapiens, UniProt P41212 1-452); conditions: protein: recombinant; tags: N-terminal GST; dsDNA, one strand shown
Summary of the method: as §1

Chain of HSF1 (Q00613 whole entry): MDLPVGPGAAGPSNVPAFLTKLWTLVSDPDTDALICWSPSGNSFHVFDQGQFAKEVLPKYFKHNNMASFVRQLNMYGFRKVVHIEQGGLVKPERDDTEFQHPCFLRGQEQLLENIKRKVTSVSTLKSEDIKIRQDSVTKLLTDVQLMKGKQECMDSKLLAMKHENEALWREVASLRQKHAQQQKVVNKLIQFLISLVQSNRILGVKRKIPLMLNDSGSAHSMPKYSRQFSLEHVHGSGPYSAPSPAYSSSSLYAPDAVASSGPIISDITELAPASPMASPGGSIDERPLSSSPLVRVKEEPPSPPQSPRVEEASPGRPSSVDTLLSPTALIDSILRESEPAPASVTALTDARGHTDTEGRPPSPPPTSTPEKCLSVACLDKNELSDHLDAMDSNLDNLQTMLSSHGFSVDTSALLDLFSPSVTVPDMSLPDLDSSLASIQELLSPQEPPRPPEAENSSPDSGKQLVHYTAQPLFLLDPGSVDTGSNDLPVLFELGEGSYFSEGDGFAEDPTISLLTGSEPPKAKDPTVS
Chain of ETV5 (P41161 whole entry): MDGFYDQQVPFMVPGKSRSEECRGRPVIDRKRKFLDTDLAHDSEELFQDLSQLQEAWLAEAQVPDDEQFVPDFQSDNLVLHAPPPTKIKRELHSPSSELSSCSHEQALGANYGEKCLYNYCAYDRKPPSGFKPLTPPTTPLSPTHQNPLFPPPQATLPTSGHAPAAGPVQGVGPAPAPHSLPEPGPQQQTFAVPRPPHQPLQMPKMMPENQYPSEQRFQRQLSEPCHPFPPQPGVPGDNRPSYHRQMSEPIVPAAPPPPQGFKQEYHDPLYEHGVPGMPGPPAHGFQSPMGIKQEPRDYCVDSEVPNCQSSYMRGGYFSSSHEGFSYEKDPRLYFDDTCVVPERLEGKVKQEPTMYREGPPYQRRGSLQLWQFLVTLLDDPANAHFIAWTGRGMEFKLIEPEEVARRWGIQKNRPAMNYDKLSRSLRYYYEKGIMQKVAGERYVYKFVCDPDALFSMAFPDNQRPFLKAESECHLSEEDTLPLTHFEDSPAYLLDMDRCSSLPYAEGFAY
Chain of ETV6 (P41212 whole entry): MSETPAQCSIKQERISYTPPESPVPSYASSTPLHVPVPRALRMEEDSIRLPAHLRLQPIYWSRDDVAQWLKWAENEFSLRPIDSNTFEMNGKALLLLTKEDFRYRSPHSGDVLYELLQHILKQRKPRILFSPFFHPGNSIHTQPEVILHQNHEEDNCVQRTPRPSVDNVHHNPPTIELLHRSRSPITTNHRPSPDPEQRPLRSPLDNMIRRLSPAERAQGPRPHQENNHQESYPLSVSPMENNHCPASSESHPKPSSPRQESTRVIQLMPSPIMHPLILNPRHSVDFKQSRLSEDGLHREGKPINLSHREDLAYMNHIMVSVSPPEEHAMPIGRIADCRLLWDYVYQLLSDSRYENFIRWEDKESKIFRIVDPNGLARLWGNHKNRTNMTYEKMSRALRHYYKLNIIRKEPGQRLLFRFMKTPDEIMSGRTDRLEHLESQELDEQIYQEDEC
Chain of ELF4 (Q99607 whole entry): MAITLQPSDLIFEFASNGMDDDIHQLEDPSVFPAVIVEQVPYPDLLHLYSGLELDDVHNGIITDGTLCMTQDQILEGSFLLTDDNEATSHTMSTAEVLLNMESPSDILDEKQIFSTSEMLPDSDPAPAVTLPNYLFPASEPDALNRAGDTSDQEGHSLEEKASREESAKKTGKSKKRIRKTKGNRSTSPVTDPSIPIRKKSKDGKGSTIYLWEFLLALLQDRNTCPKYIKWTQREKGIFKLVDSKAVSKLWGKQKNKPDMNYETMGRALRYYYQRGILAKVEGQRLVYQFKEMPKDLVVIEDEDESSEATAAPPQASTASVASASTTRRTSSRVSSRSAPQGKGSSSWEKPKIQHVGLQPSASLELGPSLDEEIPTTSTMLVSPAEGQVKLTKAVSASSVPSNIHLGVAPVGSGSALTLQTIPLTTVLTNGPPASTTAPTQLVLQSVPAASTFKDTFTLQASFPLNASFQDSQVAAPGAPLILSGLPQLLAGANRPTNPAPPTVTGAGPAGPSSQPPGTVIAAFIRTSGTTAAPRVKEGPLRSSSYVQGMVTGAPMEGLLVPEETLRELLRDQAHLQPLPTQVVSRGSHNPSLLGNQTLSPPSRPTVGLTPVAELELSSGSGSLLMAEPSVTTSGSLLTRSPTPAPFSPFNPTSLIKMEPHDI
Chain of CRX (O43186 whole entry): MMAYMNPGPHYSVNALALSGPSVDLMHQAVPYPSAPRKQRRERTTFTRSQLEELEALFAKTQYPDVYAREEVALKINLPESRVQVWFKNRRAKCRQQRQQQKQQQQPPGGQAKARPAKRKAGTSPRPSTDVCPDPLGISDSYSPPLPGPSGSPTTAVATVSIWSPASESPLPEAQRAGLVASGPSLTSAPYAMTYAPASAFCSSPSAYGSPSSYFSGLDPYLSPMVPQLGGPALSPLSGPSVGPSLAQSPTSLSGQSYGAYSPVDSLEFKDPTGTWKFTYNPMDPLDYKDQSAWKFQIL
Chain of ETV1 (P50549 whole entry): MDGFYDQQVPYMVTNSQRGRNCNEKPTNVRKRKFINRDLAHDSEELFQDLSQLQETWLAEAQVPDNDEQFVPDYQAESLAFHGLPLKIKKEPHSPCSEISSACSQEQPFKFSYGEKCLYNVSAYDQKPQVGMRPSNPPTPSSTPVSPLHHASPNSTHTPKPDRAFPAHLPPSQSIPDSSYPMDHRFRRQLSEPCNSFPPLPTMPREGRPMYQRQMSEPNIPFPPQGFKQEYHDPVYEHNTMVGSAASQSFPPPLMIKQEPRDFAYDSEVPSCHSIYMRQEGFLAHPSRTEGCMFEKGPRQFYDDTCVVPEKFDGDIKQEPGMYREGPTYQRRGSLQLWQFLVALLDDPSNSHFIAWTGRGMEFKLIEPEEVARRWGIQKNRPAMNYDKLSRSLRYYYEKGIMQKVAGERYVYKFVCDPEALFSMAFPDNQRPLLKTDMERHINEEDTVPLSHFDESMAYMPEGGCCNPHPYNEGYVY

What does the source list for TTACAT?
binding signal (FEV): 1.3 fold enrichment (6-mer frequency, TF over GST control); binding signal (ETV5): 1.31 fold enrichment (6-mer frequency, TF over GST control); binding signal (HSF1): 1.45 fold enrichment (6-mer frequency, TF over GST control); binding signal (SPIC): 1.34 fold enrichment (6-mer frequency, TF over GST control); binding signal (ELF4): 1.34 fold enrichment (6-mer frequency, TF over GST control); binding signal (ELK4): 1.34 fold enrichment (6-mer frequency, TF over GST control); binding signal (ETV2): 1.43 fold enrichment (6-mer frequency, TF over GST control); binding signal (ELF3): 1.4 fold enrichment (6-mer frequency, TF over GST control); binding signal (CRX): 1.81 fold enrichment (6-mer frequency, TF over GST control); binding signal (ETV1): 1.39 fold enrichment (6-mer frequency, TF over GST control); binding signal (ERF): 1.41 fold enrichment (6-mer frequency, TF over GST control); binding signal (ETV3L): 1.26 fold enrichment (6-mer frequency, TF over GST control); binding signal (ETS2): 1.34 fold enrichment (6-mer frequency, TF over GST control); binding signal (SPDEF): 1.41 fold enrichment (6-mer frequency, TF over GST control); binding signal (ETV7): 1.2 fold enrichment (6-mer frequency, TF over GST control); binding signal (ELF5): 1.35 fold enrichment (6-mer frequency, TF over GST control); binding signal (ETV3): 1.3 fold enrichment (6-mer frequency, TF over GST control); binding signal (ETV6): 1.27 fold enrichment (6-mer frequency, TF over GST control)
